Measurements as given in PubChem BioAssay (NCI).
About 79,000 compounds went through this panel and 15% of them were active in at least one assay; those are over-represented in the sample as a whole. No stated cut-off is given here; in the data, active means growth inhibition above about 70%; inactive means the rest.

Assays:
[1] = NCI Yeast Anticancer Drug Screen. Data for the rad50 strain (AID 155);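 further: 0% = growth of vehicle-only cultures of the same strain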; conditions: S. cerevisiae rad50 strain growth inhibition; at 50.0 µM; hits give high values
Procedure, shortened: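 DNA repair mutant yeast, compound exposure, growth read-out; inhibition is taken relative to vehicle.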

[2] = NCI Yeast Anticancer Drug Screen. Data for the mec2-1 strain (AID 157); conditions: S. cerevisiae mec2-1 strain, at 50.0 µM, hits give high values
Procedure, shortened: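 Cells of the genetically defined mec2-1 yeast strain are incubated with test compound. Inhibition of growth is calculated against vehicle-treated controls.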

[3] = NCI Yeast Anticancer Drug Screen. Data for the sgs1 mgt1 strain (AID 161);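 further: 0% = growth of cultures given vehicle only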; conditions: S. cerevisiae sgs1 mgt1 strain, at 50.0 µM, hits give high values
Procedure, shortened: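 Genetically altered yeast, compound exposure, growth inhibition relative to vehicle.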

[4] = NCI Yeast Anticancer Drug Screen. Data for the cln2 rad14 strain (AID 165);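 further: 0% = growth equal to vehicle treated cultures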; conditions: S. cerevisiae cln2 rad14 strain, at 50.0 µM, hits give high values
Procedure, shortened: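 The screen exposed genetically defined yeast (cln2 rad14) to test compounds and scored growth inhibition relative to vehicle-treated controls.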

[5] = NCI Yeast Anticancer Drug Screen. Data for the bub3 strain (AID 167); conditions: S. cerevisiae bub3 mutant strain, at 50.0 µM, hits give high values
Procedure, shortened: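 In this screen, a yeast mutant lacking normal mitotic checkpoint function is challenged with compound. Relative growth versus vehicle gives the inhibition value.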

[6] = NCI Yeast Anticancer Drug Screen. Data for the mlh1 rad18 strain (AID 175); conditions: S. cerevisiae mlh1 rad18 strain growth inhibition; at 50.0 µM; hits give high values
Procedure, shortened: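 Compound-treated yeast growth, normalised to vehicle controls. Strain bears defined DNA repair mutations.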

Measured: growth inhibition

CC1=CCCCC1=O
inactive: [1] -7.25% | [2] -4.35% | [3] 5.6% | [4] 2.4% | [5] -12.9% | [6] -4.15%

Cc1cc(-n2cnc3c(N(CCO)CCO)ncnc32)ccc1[N+](=O)[O-]
inactive: [1] 10.1% | [2] -8.5% | [3] -3.95% | [4] -1.9% | [5] 0.5% | [6] -5.8%

CN[C@H]1CC[C@]23C[C@]24CC[C@]2(C)[C@@H]([C@H](C)N(C)C)CC[C@@]2(C)[C@@H]4CC[C@H]3C1(C)C
inactive: [1] 1.3% | [2] -4.65% | [3] 9.2% | [4] 6.35% | [5] 8.25% | [6] -63.8%

O=C(O)c1cc(=O)[nH]c(SCc2ccccc2)n1
inactive: [1] -9.7% | [2] -20.1% | [3] -28.5% | [4] -30.2% | [5] -20.8% | [6] -5.35%

O=C(c1ccccc1)c1cccc2c1ccc1ccccc12
inactive: [1] 13.4% | [2] 38.9% | [3] 38.3% | [4] 17% | [5] 23.4% | [6] 32.5%

CNC(=O)c1ccccc1C
inactive: [1] -1.15% | [2] -6% | [3] -6.9% | [4] -33.3% | [5] 6.55% | [6] 0.35%

CN1Cc2ccccc2C1
inactive: [1] 0.75% | [2] -3.5% | [3] 1.7% | [4] 10.4% | [5] 17.4% | [6] 5.55%

[N-]=[N+]=NC1(Cc2ccccc2)C(=O)Nc2ccccc2C1=O (configuration not stated)
inactive: [1] 0.8% | [2] -10.1% | [3] -19.4% | [4] 4.2% | [5] -5.65% | [6] -16%

O=C(c1ccc(O)c(C(=O)O)c1)c1ccc(O)c(C(=O)O)c1
inactive: [1] 10.9% | [2] -13.9% | [3] -5.3% | [4] -0.7% | [5] -19.9% | [6] -2.85%

COC(=O)c1ccc(C(=O)c2ccc(OC)cc2OC)cc1
inactive: [1] -0.1% | [2] -4.05% | [3] -0.85% | [4] -58.8% | [5] 4.15% | [6] -17.4%

CCCCNC(=O)CC
inactive: [1] 3.1% | [2] -11.2% | [3] 3% | [4] 4.85% | [5] 14.9% | [6] -1.95%

CC1=NNC(=O)C1CCS (configuration not stated)
inactive: [1] -3.55% | [2] 4.35% | [3] -1.45% | [4] -3.1% | [5] -8% | [6] -7.4%

O=C(CC(C(=O)c1cccs1)c1cccs1)c1ccccc1Cl (configuration not stated)
inactive: [1] -10% | [2] -27.6% | [3] -12.6% | [4] -11.3% | [5] -3.8% | [6] -8.15%

COc1ccc(CCNC(=S)NC(=O)c2ccc(Cl)c(Cl)c2)cc1OC
inactive: [1] 47.6% | [2] 47% | [3] 68.3% | [4] 49.5% | [5] 44.4% | [6] 56%

NC(=O)c1c[n+]([O-])ccc1[N+](=O)[O-]
inactive: [1] 40.1% | [2] 5.3% | [3] 34.8% | [4] 28.1% | [5] -14.8% | [6] 18.2%

O=C1Nc2ccccc2C1=Nc1cccc2ncccc12
inactive: [1] 3.35% | [2] -7.75% | [3] -11.1% | [4] -4.5% | [5] 8.7% | [6] 15.4%

COC(=O)CC/C=N/NC(N)=O
inactive: [1] 10.2% | [2] 4.5% | [3] 7.7% | [4] -17.8% | [5] 2.35% | [6] -4.05%

CCCC(=O)C(=O)CCC
inactive: [1] -5.25% | [2] -17.4% | [3] 2.3% | [4] -26.1% | [5] -0.15% | [6] -3.45%

Cc1cc[n+]2c(c1)-c1cc(C)cc[n+]1CC2
inactive: [1] 26.7% | [2] 1.15% | [3] 14.3% | [4] -10.8% | [5] 0.6% | [6] 6.3%

CCOC(=O)C1=C(C)N(C2OC(COC(=O)c3ccccc3)C(OC(=O)c3ccccc3)C2OC(=O)c2ccccc2)C(=S)NC1c1ccccc1 (configuration not stated)
inactive: [1] -0.8% | [2] -27.1% | [3] 10.6% | [4] -2.6% | [5] -4.85% | [6] -6.05%

COc1ccc(C2=Nn3c(nc4sc(-c5ccccc5)cc4c3=O)SC2)cc1
inactive: [1] -16.9% | [2] -9.15% | [3] -25.6% | [4] 3.55% | [5] -8.05% | [6] -16%

CC(C)CCOC(=O)COc1ccc(Cl)cc1Cl
inactive: [1] 6.95% | [2] -13.7% | [3] 3.55% | [4] 19.2% | [5] 18.8% | [6] -17%

CCCCCCCCCC1=C(C#N)C(=O)OCCN1C
inactive: [1] -12.9% | [2] -2.7% | [3] 0.05% | [4] -22.1% | [5] -11.4% | [6] 3.6%

CC1(C)N=C(N)N=C(N)N1c1cccc(OCc2cccc([N+](=O)[O-])c2)c1
inactive: [1] 0.55% | [2] 7.2% | [3] -31.3% | [4] 24.6% | [5] -30.3% | [6] -14.8%

ClC[P+](c1ccccc1)(c1ccccc1)c1ccccc1
inactive: [1] 38.2% | [2] 19.3% | [3] 13.2% | [4] 11.6% | [5] 24.8% | [6] 33.4%

Cc1c(COC(=O)NC(C)C)c(COC(=O)NC(C)C)c2n1CCS2(=O)=O
inactive: [1] -26.8% | [2] -20.8% | [3] 4.75% | [4] -32.7% | [5] 0.5% | [6] -21.6%

CCOC(=O)C1C(=O)CC(O)(c2ccccc2)C(C(=O)OCC)C1c1ccc(OC)cc1 (configuration not stated)
inactive: [1] -17.9% | [2] -13.2% | [3] -6.65% | [4] -31.1% | [5] 6.95% | [6] -3.7%

Nc1n[nH]c(CO)n1
inactive: [1] 7.3% | [2] 4.05% | [3] -6.6% | [4] 9.65% | [5] -14.8% | [6] -7.1%

CC(=O)Nc1ccc(O)c([N+](=O)[O-])c1
inactive: [1] 3.1% | [2] 3.3% | [3] 3.3% | [4] -36% | [5] -9.15% | [6] -11.4%

O=C(Cc1ccccc1)NCc1ccc(Cl)cc1
inactive: [1] 3.75% | [2] 18.2% | [3] 34.1% | [4] -5.7% | [5] 41.1% | [6] 27.4%

COc1ccc(/C=C2\CN(C)Cc3c2nc(N)nc3-c2ccc(OC)cc2)cc1
inactive: [1] 2.05% | [2] -13.1% | [3] 5.2% | [4] 38.1% | [5] -5.5% | [6] 5.75%

COC1OC(C(=O)O)C(O)C(O)C1O (configuration not stated)
inactive: [1] 6.75% | [2] -21.1% | [3] -2.6% | [4] -4% | [5] -17.6% | [6] 8.3%

CCOC(=O)CCC(NC(=O)c1ccc(Nc2cnc3ccc(C(F)(F)F)cc3n2)cc1)C(=O)OCC (configuration not stated)
inactive: [1] 24.3% | [2] 6.45% | [3] 12.2% | [4] 14.1% | [5] 19.9% | [6] -23.8%

NC(=O)c1ccccc1C(=O)c1ccccc1
inactive: [1] -35% | [2] 1.85% | [3] -8.6% | [4] -20.1% | [5] -27.1% | [6] -10.3%

CC(CC(=O)Nc1ccc(NC(=O)CC(C)N=NC(N)=S)cc1)N=NC(N)=S (configuration not stated)
inactive: [1] 30.6% | [2] 3.95% | [3] -5.35% | [4] -27.2% | [5] 1.75% | [6] 14%

O=S(=O)(/N=C1C=C/C(=N\S(=O)(=O)c2ccccc2)C2C/1C2(c1ccccc1)c1ccccc1)c1ccccc1 (configuration not stated)
inactive: [1] 39.7% | [2] 17.6% | [3] 29.8% | [4] -30.6% | [5] 1.75% | [6] 13.7%

COC(=O)CC(C)N(c1ccc(OC)cc1)S(=O)(=O)c1ccc(C)cc1 (configuration not stated)
inactive: [1] 18.4% | [2] 4.05% | [3] 14.3% | [4] -46% | [5] 17.6% | [6] 10.3%

CN(O)C(=O)c1ccccc1
inactive: [1] 5.45% | [2] -8.4% | [3] -6.35% | [4] 11.9% | [5] 15.1% | [6] 16.9%

Cc1ccccc1NC(=O)C(=O)CC(=O)c1sc(Nc2ccccc2[N+](=O)[O-])nc1C
inactive: [1] 8.8% | [2] -7.45% | [3] -7.4% | [4] -10.3% | [5] -0.3% | [6] -2.9%

Cn1nc(-c2ccccc2)c(C(=O)/C=C/c2ccc(Cl)cc2)c(N2CCCC2)c1=O
inactive: [1] -5.1% | [2] -1.5% | [3] -4.9% | [4] -5.95% | [5] 14.8% | [6] -10.1%

CCOC(=O)CNC(N)=O
inactive: [1] 33.6% | [2] 15.3% | [3] -19.5% | [4] 19.4% | [5] 23.8% | [6] 5.2%

C=C1C(=O)O[C@H]2[C@H]1CC(=O)/C(C)=C/CC[C@@]1(C)O[C@@H]21
inactive: [1] 32.7% | [2] 21.4% | [3] 32.8% | [4] 21.4% | [5] 25.6% | [6] 7%
